The record followed here is PubChem BioAssay (EPA / NIEHS).

Activity calls are given as the source filed them. The calls were made as follows: active = hit-call score of the fitted dose curve at least 0.9, where 1 is the maximum; inactive = score below 0.9.

Experiment [1] addresses Transcription factor E2F1 (Homo sapiens) (UniProt Q01094). In words: ATG_E2F_CIS: Attagene CIS-FACTORIAL HepG2 Assay for human E2F Transcription Factor 1 (AID 2282935). To be noted: HepG2 Attagene cis-reporter, E2F reporter RNA transcripts; actives raise or lower the signal. The essentials: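 Cis-element reporter mRNA induction in transiently transfected HepG2, 24 h exposure. Activity fitted in both directions relative to DMSO negative control.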

The nature of experiment [2]: ATG_M_61_CIS: Attagene CIS-FACTORIAL HepG2 Assay for M61 Transcription Factor (Internal Marker) (AID 2282937). The conditions noted are these: HepG2 Attagene CIS-FACTORIAL M61 internal marker reporter; actives raise or lower the signal. The method in brief:
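Readout: fluorescent reporter mRNA fragments resolved by capillary electrophoresis after RT-PCR. Transiently transfected human HepG2 cells carried MRTU constructs reporting endogenous TF activity; 24 h chemical exposure; gain or loss of signal fitted relative to DMSO.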

The nature of experiment [3]: ATG_EGR_CIS: Attagene CIS-FACTORIAL HepG2 Assay for human Early Growth Response 1 (EGR1) (AID 2282938). The conditions noted are these: HepG2 Attagene CIS-FACTORIAL EGR reporter mRNA; actives raise or lower the signal. The method in brief:
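Read-out: fluorescent reporter-mRNA fragments resolved by capillary electrophoresis after RT-PCR, 24 h post-dose in transiently transfected HepG2. Endogenous transcription-factor activity reported via cis-element-regulated reporter units; gain or loss fitted relative to DMSO.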

Experiment [4] in a line: ATG_M_19_CIS: Attagene CIS-FACTORIAL HepG2 Assay for M19 Transcription Factor (Internal Marker) (AID 2282939). The conditions noted are these: HepG2 Attagene CIS-FACTORIAL M19 internal marker reporter; actives raise or lower the signal. The method in brief: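 HepG2 cells transiently transfected with cis-regulated multiple reporter transcription units were dosed for 24 h; reporter mRNA was quantified by RT-PCR, 6-FAM primer-extension labelling, HpaI digestion and capillary electrophoresis, with bidirectional fitting against DMSO baseline.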

A short description of experiment [5]: ATG_ERE_CIS: Attagene CIS-FACTORIAL HepG2 Assay for Estrogen Response Element (ERE) (AID 2282940). To be noted: HepG2 ERE cis-reporter, Attagene RNA transcript; actives raise or lower the signal. The essentials: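 HepG2 cells transiently transfected with cis-promoter-driven multiplexed reporter transcription units report endogenous TF activity. After 24 h compound exposure, reporter mRNA is quantified by RT-PCR with capillary electrophoresis fluorescence; bidirectional fitting versus DMSO baseline.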

The target in experiment [6] is Hepatocyte nuclear factor 3-beta (Homo sapiens) (UniProt Q9Y261). The experiment can be described thus: ATG_FoxA2_CIS: Attagene CIS-FACTORIAL HepG2 Assay for human Forkhead box A2 (FOXA2) (AID 2282942). The conditions noted are these: HepG2 cis-reporter transcription factor activity, 24 h; actives raise or lower the signal. The method in brief: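 Readout: fluorescent reporter transcripts resolved by capillary electrophoresis after RT-PCR. Transiently transfected HepG2, 24 h compound exposure, endogenous TF activity at cis promoter elements. Gain or loss of signal fitted relative to DMSO.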
Hepatocyte nuclear factor 3-beta (Homo sapiens), sequence (Q9Y261 whole entry, looked up): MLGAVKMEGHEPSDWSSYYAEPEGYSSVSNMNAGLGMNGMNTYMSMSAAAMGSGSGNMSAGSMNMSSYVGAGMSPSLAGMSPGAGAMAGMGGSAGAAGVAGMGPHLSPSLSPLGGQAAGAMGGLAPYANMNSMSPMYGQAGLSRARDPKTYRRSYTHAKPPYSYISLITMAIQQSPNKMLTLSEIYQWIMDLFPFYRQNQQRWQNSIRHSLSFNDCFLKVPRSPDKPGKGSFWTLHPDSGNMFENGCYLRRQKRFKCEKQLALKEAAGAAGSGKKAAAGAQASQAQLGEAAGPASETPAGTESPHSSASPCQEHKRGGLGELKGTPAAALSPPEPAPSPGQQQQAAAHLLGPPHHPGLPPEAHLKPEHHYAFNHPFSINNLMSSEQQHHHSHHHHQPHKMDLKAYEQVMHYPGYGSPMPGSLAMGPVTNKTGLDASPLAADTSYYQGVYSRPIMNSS

Experiment [7] can be described thus: ATG_FoxO_CIS: Attagene CIS-FACTORIAL HepG2 Assay for human Forkhead box O (FoxO) (AID 2282943). The conditions noted are these: HepG2 Attagene cis-reporter, FoxO element, mRNA; actives raise or lower the signal. The method in brief:
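Human hepatoma HepG2 cells carry transiently introduced reporter transcription units controlled by cis promoter elements. Chemical treatment lasted 24 h, and mRNA signal was compared with DMSO.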

The nature of experiment [8]: ATG_GATA_CIS: Attagene CIS-FACTORIAL HepG2 Assay for human GATA Binding Protein (AID 2282944). The conditions noted are these: HepG2 GATA cis-element reporter, Attagene multiplex mRNA; actives raise or lower the signal. The essentials: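 HepG2 cells transiently transfected with multiplexed cis-element reporter units reflecting endogenous transcription factor activity; reporter mRNA measured after 24 h dosing by RT-PCR, 6-FAM labeling, HpaI digestion and capillary electrophoresis. Bidirectional fitting versus DMSO baseline.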

Experiment [9] is described as follows: ATG_Ets_CIS: Attagene CIS-FACTORIAL HepG2 Assay for human Erythroblast Transformation Specific (ETS) (AID 2282941). To be noted: HepG2 ETS cis-reporter transcription, actives raise or lower the signal. The essentials: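 HepG2 cells transiently transfected with cis-promoter reporter transcription units were dosed for 24 h; reporter mRNA was measured by RT-PCR, 6-FAM primer extension, HpaI digestion and capillary electrophoresis, with bidirectional fitting against DMSO baseline.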

Experiment [10] can be described thus: ATG_E_Box_CIS: Attagene CIS-FACTORIAL HepG2 Assay for human Enhancer Box (E-box) (AID 2282936). To be noted: HepG2 E-box cis-reporter transcription, actives raise or lower the signal. The essentials: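 Cells: HepG2 (human liver), transient MRTU transfection. Exposure 24 h. RNA → oligo(dT) RT → PCR → 6-FAM label → HpaI → CE. Activity fitted both directions relative to DMSO.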

The term AC50 denotes the concentration at which the activity in the assay is half-maximal.

Transcription factor E2F1 (Homo sapiens), sequence (Q01094 whole entry, looked up): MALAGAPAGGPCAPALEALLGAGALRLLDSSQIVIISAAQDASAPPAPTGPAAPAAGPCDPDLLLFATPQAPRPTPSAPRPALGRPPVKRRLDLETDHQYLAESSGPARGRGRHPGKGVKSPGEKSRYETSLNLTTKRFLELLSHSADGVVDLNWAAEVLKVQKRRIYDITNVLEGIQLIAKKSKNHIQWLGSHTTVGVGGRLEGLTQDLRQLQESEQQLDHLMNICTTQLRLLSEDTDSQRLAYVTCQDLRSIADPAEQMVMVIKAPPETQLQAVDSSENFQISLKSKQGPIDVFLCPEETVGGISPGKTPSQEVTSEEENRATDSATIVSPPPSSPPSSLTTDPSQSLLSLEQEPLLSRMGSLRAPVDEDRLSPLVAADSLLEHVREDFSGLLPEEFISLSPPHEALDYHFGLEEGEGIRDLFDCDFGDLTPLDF

For `CCCO[Si](OCCC)(OCCC)OCCC`, the half-maximal activity concentration (AC50) in experiment [1] is 100 µM (active). Further, the compound was called inactive in experiment [2], in experiment [3], in [4], in [5], in experiment [6] and in experiment [7]. Also, in experiment [8], the result was inactive.

With `C=C1CC/C=C(\C)CC[C@@H]2[C@@H]1CC2(C)C`, the result in [1], in experiment [2], in experiment [3], in [4], in [9] and in experiment [6] was inactive. Further, the compound was called inactive in experiment [7] and in experiment [8]. For the same compound, in experiment [5], the AC50 was 33.8 µM (active).

Take `CC=CC(=O)C1=C(C)C=CCC1(C)C`: the result in experiment [10], in experiment [2], in experiment [3], in experiment [4], in experiment [5] and in [9] was inactive. Further, the result in experiment [6], in experiment [7] and in experiment [8] was inactive.

Consider `CC(=O)OC(C)(C)C1CC=C(C)CC1` (stereo not drawn), for which the outcome in experiment [10], in experiment [2], in experiment [3], in experiment [4], in [9] and in experiment [6] was inactive. The outcome in experiment [7] and in experiment [8] was inactive. The concentration at half-maximal activity (AC50) in experiment [5] is 26.1 µM (active).

For the compound `CC(C)(CO)CO`, the result in experiment [10], in experiment [2], in experiment [3], in experiment [4], in [5] and in experiment [9] was inactive. Further, the outcome in experiment [6], in [7] and in [8] was inactive.

For `CC(=O)Oc1c(C)c(C)c2c(c1C)CC[C@@](C)(CCC[C@H](C)CCC[C@H](C)CCCC(C)C)O2`, the result in experiment [10], in [2], in experiment [3], in experiment [4], in experiment [5] and in experiment [9] was inactive. In addition, the outcome in experiment [6], in [7] and in experiment [8] was inactive.

Regarding `C=CCCCCCCCCC(=O)OCC`, the compound was called inactive in [2], in experiment [3], in experiment [4], in experiment [5], in experiment [9] and in [6]. Also, the call in [7] and in [8] was inactive.

On to `CC(CO)(CO)[N+](=O)[O-]`, for which the outcome in experiment [10], in experiment [2], in experiment [3], in experiment [4], in experiment [5] and in experiment [9] was inactive. For the same compound, the outcome in experiment [6], in experiment [7] and in experiment [8] was inactive.

For `CC(=O)N(C)C`, the outcome in [10], in [2], in [3], in experiment [4], in experiment [5] and in experiment [9] was inactive. Also, the call in experiment [6], in experiment [7] and in experiment [8] was inactive.

Consider `CCCCCCC(C)O` (stereo not drawn), for which the outcome in experiment [10], in [2], in [3], in experiment [4], in experiment [5] and in experiment [6] was inactive. Moreover, the compound was classed as inactive in [7] and in experiment [8].

For `O=S(=O)(O)CCCN1CCOCC1`, the outcome in experiment [10], in [2], in [3], in experiment [4], in experiment [5] and in experiment [6] was inactive. Also, the compound was classed as inactive in experiment [7] and in experiment [8].

In the case of `C1=COCCC1`, the result in experiment [10], in experiment [2], in [3], in experiment [4], in experiment [5] and in [9] was inactive. Also, the outcome in [6], in experiment [7] and in experiment [8] was inactive.

For `CCCCC1CCCCC(=O)O1` (stereo not drawn), the result in experiment [10], in [2], in experiment [3], in experiment [4], in experiment [5] and in experiment [9] was inactive. Also, the compound was classed as inactive in experiment [6], in experiment [7] and in [8].

For `CC(C)CCCC(C)(C)O`, the compound was classed as inactive in experiment [2], in [3], in experiment [4], in [5], in experiment [9] and in experiment [6]. Further, the compound was classed as inactive in [7] and in [8].

Take `O=C(O)c1cc2ccccc2cc1O`: the result in [10], in experiment [2], in experiment [3], in experiment [4], in experiment [5] and in [9] was inactive. In addition, the result in experiment [6], in experiment [7] and in [8] was inactive.

Take `C=CC(O)CCCCC` (stereo not drawn): the outcome in experiment [10], in [2], in [4], in [9] and in experiment [8] was inactive. Moreover, the AC50 in experiment [3] and in experiment [7] was 100 µM (active) in each case.

For the compound `CCCOC(=O)CC`, the outcome in experiment [10], in experiment [2], in experiment [3], in [4], in [5] and in experiment [9] was inactive. Further, the call in experiment [6], in [7] and in experiment [8] was inactive.

Consider `CCOC(=O)C(=O)OCC`, for which the outcome in experiment [10], in experiment [2], in [3], in [4], in [5] and in experiment [9] was inactive. Besides, the call in experiment [6], in experiment [7] and in [8] was inactive.

Consider `c1ccc(OCCOc2ccccc2)cc1`, for which the result in experiment [10], in experiment [2], in experiment [3], in [4], in [5] and in [9] was inactive. The call in experiment [6], in [7] and in experiment [8] was inactive.

Regarding `O=C1CCCCCCCCCCCC(=O)OCCO1`, the outcome in experiment [10], in experiment [2], in [3], in experiment [4], in experiment [5] and in experiment [9] was inactive. Moreover, the outcome in experiment [6], in [7] and in [8] was inactive.

With `COC(=O)c1cccc(C(=O)OC)c1`, the outcome in experiment [10], in experiment [2], in experiment [3], in experiment [4], in [5] and in experiment [9] was inactive. In addition, the compound was called inactive in experiment [7] and in experiment [8].

`COC(=O)C(C)Oc1ccc(Oc2ncc(C(F)(F)F)cc2Cl)cc1` (stereo not drawn): the AC50 in experiment [10] was 180 µM (active); in experiment [3] it was 76.1 µM (active). For the same compound, the compound was called inactive in [2], in [4], in experiment [5], in experiment [9], in experiment [7] and in experiment [8].

On to `CC(=O)c1ccc(C)cc1`, for which the result in experiment [10], in experiment [2], in experiment [3], in experiment [4], in experiment [5] and in [9] was inactive. Also, the result in experiment [6], in experiment [7] and in experiment [8] was inactive.

Regarding `CC(O)CNCC(C)O` (stereo not drawn), the compound was classed as inactive in experiment [2], in experiment [3], in [4], in [5], in experiment [9] and in [6]. The compound was called inactive in [7] and in experiment [8].

`CCCCOCCOCCOCCO`: the outcome in experiment [10], in experiment [2], in experiment [3], in experiment [4], in experiment [5] and in experiment [9] was inactive. The compound was classed as inactive in experiment [6], in [7] and in experiment [8].

For `C=CC(C)(CCC=C(C)C)OC(=O)CC` (stereo not drawn), the outcome in [2], in [3], in experiment [4], in experiment [5], in experiment [9] and in [6] was inactive. For the same compound, the compound was classed as inactive in [7] and in [8].

As to `CC(C)(C)c1cccc(O)c1`, the outcome in experiment [10], in experiment [2], in experiment [3], in experiment [4], in experiment [5] and in experiment [9] was inactive. Besides, the compound was called inactive in experiment [6], in [7] and in [8].

In the case of `CC(C)=CCCC(C)=CC(=O)O`, the result in [10], in experiment [2], in experiment [3], in [4], in [5] and in experiment [7] was inactive. In addition, in experiment [8], the call was inactive.

As to `O=C(O)c1cccc(Cl)n1`, the outcome in experiment [10], in experiment [2], in [3], in experiment [4], in experiment [5] and in [9] was inactive. The compound was called inactive in experiment [6], in experiment [7] and in [8].
